Reference: PubChem BioAssay AID1347420 (Sanford-Burnham Center for Chemical Genomics, 2020)
Values joined by “and” are separate entries in the source; they are usually repeats but may differ in a detail not shown here. Identical values can stand only once. Among all 1,300 compounds or so, about 980 (75%) were called active. About 4% were inconclusive and are not listed. The list shows a part of the results.

target: Sulfhydryl oxidase 1 (Homo sapiens) (UniProt O00391); experiment: inhibition of human sulfhydryl oxidase QSOX1 – biochemical, HyperBlu H2O2 luminescence, HTS, primary screen (AID 1347420); conditions: recombinant QSOX1, HyperBlu H2O2 luminescence, at 12.5 µM, hits give high values; active = any value above zero unless noted; note: values above 100% were filed as inconclusive
Sequence (O00391 whole entry, looked up): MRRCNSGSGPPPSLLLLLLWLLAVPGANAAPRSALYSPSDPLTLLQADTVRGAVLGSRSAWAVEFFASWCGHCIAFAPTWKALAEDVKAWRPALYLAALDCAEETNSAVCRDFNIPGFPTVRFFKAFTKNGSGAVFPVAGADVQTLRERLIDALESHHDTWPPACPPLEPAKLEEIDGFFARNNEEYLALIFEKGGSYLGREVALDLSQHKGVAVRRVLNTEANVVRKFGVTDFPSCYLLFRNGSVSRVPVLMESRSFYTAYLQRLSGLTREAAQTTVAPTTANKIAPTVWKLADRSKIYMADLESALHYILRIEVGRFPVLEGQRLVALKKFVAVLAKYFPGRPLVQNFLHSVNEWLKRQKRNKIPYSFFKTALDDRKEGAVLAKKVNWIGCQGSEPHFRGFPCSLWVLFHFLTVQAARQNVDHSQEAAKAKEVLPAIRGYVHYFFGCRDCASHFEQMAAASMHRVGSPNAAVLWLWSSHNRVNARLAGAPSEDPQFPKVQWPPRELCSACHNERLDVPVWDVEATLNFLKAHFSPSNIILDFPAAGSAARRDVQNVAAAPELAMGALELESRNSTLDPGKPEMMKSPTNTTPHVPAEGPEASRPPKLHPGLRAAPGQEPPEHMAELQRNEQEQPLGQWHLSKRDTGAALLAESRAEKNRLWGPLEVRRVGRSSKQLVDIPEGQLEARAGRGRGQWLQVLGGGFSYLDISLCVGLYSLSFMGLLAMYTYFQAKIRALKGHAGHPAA

Row | SMILES | inhibition
1 | COc1ccc2c(c1)[C@@]13CCCC[C@H]1[C@@H](C2)NCC3 | -2.6% [setting not given] (inactive)
2 | O=P1(N(CCCl)CCCl)NCCCO1 (centres undefined) | -3.8% (inactive)
3 | CCCN(CCC)CCc1c[nH]c2ccc(C(N)=O)cc12 | -6.2% [setting not given] (inactive)
4 | O=c1[nH]oc2c1CCNC2 | 8.4% (active)
5 | C[C@H](N)Cc1cccc(C(F)(F)F)c1 | 4.9% [setting not given] (active)
6 | C/C(O)=C(\C#N)C(=O)Nc1cc(Br)ccc1Br | -6.8% (inactive)
7 | NCCc1c[nH]c2ccccc12 | 1.9% [setting not given] (active)
8 | COc1ccc(OC)c(C(O)C(C)N)c1 (centres undefined) | 10.6% [setting not given] (active)
9 | O=C1NCN(c2ccccc2)C12CCN(CC1COc3ccccc3O1)CC2 (centres undefined) | 5.7% (active)
10 | NC(=O)COc1c(F)cc(SCCNS(=O)(=O)c2ccccc2)cc1F | -12.8% (inactive)
11 | CC(C)[C@H]1CN[C@H](C(=O)O)[C@H]1CC(=O)O | 23.9% (active)
12 | CCCn1c(=O)c2[nH]c(C3CCCC3)nc2n(CCCOC(=O)c2ccc(S(=O)(=O)F)cc2)c1=O | 10.4% (active)
13 | COc1cc(C(O)CN)ccc1O (centres undefined) | 20.7% (active)
14 | CCCN1CCC[C@@H](c2cccc(O)c2)C1 | 25.8% (active)
15 | Oc1ccc2c3c1O[C@H]1c4[nH]c5ccccc5c4C[C@@]4(O)C(C2)N(CC2CC2)CCC314 (some centres undefined) | 63.8% [setting not given] (active)
16 | COc1ccc(CNC(=O)/C=C/c2ccc3[nH]cc(CCN(C)C)c3c2)cc1 | 4.8% [setting not given] (active)
17 | C#CCOC(=O)C1=CCCN(C)C1 | 17.9% (active)
18 | CC(=O)c1c(O)c(C)c(O)c(Cc2c(O)c3c(c(C(=O)/C=C/c4ccccc4)c2O)OC(C)(C)C=C3)c1O | 59.1% (active)
19 | Cc1c(C(=O)c2cccc3ccccc23)c2cccc3c2n1[C@H](CN1CCOCC1)CO3 | -2.1% [setting not given] (inactive)
20 | O=[N+]([O-])/C=C/c1ccc2c(c1)OCO2 | 19.2% (active)
21 | Nc1ccncc1 | 22.3% [setting not given] (active)
22 | COc1ccc2[nH]c3c(c2c1)CCNC3 | 40.5% (active)
23 | NN=C(N)N | 17.9% (active) and 6.7% (active)
24 | NC(=O)CN1CC(O)CC1=O (centres undefined) | 15.4% [setting not given] (active)
25 | CCCN1CCC[C@@H]2Cc3[nH]ncc3C[C@H]21 | 5.1% (active)

Row | SMILES | inhibition
26 | CC(N)Cc1c[nH]c2ccc(O)cc12 (centres undefined) | 79% [setting not given] (active)
27 | O=C1CCCN1CC#CCN1CCCC1 | 12.7% [setting not given] (active)
28 | CS(=N)(=O)CC[C@H](N)C(=O)O (some centres undefined) | -10.8% (inactive)
29 | C=CCN(C1=NCCN1)c1c(Cl)cccc1Cl | 9.6% (active)
30 | CCCn1c(C)c(C(=O)c2ccc3ccccc3c2)c2ccccc21 | -8.8% [setting not given] (inactive)
31 | CC(C)Oc1cccnc1N(C)C1CCN(Cc2ccccc2)CC1 | 7% (active)
32 | Ic1ccccc1CNC1C2CCN(CC2)C1C(c1ccccc1)c1ccccc1 (centres undefined) | 11% (active)
33 | C[C@H](Cc1ccc2c(c1)OC(C(=O)O)(C(=O)O)O2)NC[C@H](O)c1cccc(Cl)c1 | 13.4% (active)
34 | C[C@]12Cc3cn4c(nc3C=C1CCC1C2CC[C@@]2(C)[C@H]1CC[C@@]2(O)C#N)nc1ccccc14 (some centres undefined) | -42.5% (inactive)
35 | c1ccc2cc(CC3=NCCN3)ccc2c1 | 11% [setting not given] (active)
36 | CCCN1CCC[C@@H]2Cc3nc(N)ncc3C[C@H]21 | 14.3% (active)
37 | CC(N)[C@H](O)c1ccc(O)c(O)c1 (some centres undefined) | 57.3% [setting not given] (active)
38 | COc1cc(CC(C)N)c(OC)cc1I (centres undefined) | 7.8% [setting not given] (active)
39 | CNCCc1ccc(O)c(O)c1 | 50.2% (active)
40 | NC(CCP(=O)(O)O)C(=O)O (centres undefined) | 12.3% (active)
41 | CCC1(c2ccc(N)cc2)CCC(=O)NC1=O (centres undefined) | 27.6% [setting not given] (active)
42 | c1ccc2sc(C3(N4CCCCC4)CCCCC3)cc2c1 | -3% (inactive)
43 | NCCCP(=O)(O)O | -9.2% (inactive)
44 | NCC(CP(=O)(O)O)c1ccc(Cl)cc1 (centres undefined) | -10.6% (inactive)
45 | CCCN(CCC)C1CCc2cccc(O)c2C1 (centres undefined) | 5.5% (active)
46 | COc1ccccc1N1CCNCC1 | -0.1% [setting not given] (inactive)
47 | COC(=O)N1CCN(C(=O)Cc2ccc(Cl)c(Cl)c2)C(CN2CCCC2)C1 (centres undefined) | 13.5% (active)
48 | C=CCN1CC[C@]23c4c5ccc(O)c4O[C@@H]2/C(=N/N=C2\CC[C@@]4(O)C6Cc7ccc(O)c8c7[C@@]4(CCN6CC=C)[C@@H]2O8)CC[C@@]3(O)C1C5 | 29.2% (active)
49 | CC[C@@H](CO)NC(=O)[C@@H]1C=C2c3cccc4[nH]cc(c34)C[C@H]2N(C)C1 | 24.7% [setting not given] (active)
50 | N[C@@]1(C(=O)O)CC[C@@H](C(=O)O)C1 | 12.2% (active)

Row | SMILES | inhibition
51 | COc1ccc(C(CN(C)C)C2(O)CCCCC2)cc1 (centres undefined) | 7.4% (active)
52 | Cc1ccc(S(=O)(=O)N[C@@H](CCCCN)C(=O)CCl)cc1 | 11.5% (active)
53 | CN1CCC(c2c[nH]c3ccc(O)cc23)CC1 | 84% (active)
54 | O=C(O)CCCc1ccc(N(CCCl)CCCl)cc1 | 18% [setting not given] (active)
55 | CCOC(=O)c1ncn2c1[C@@H]1CCCN1C(=O)c1cc(OC)ccc1-2 | 13.3% (active)
56 | CN1CC[C@@]2(C)c3cc(O)ccc3N(C)C12 (some centres undefined) | 52.2% (active)
57 | CCCN1CCO[C@@H]2c3cc(O)ccc3OC[C@H]21 | 27.5% (active)
58 | CC(C)=CCOc1c2occc2cc2ccc(=O)oc12 | 31.6% [setting not given] (active)
59 | CC(=O)NBr | 9.5% (active)
60 | COC(=O)[C@@H](N)CCCN=C(N)N[N+](=O)[O-] | -8.2% (inactive)
61 | CCCN(CCC)[C@@H]1CCc2ccc(O)cc2C1 | 10.7% (active)
62 | CC(C)N(CCC(C(N)=O)(c1ccccc1)c1ccccn1)C(C)C (centres undefined) | 39.4% [setting not given] (active)
63 | CCCN(CCC)C1Cc2cc(OC)c(OC)cc2C1 | 3.2% (active)
64 | C[C@@H]1O[C@@H](O[C@H]2C[C@@H](O)[C@]3(CO)[C@@H]4C(CC[C@]3(O)C2)[C@@]2(O)CC[C@H](C3COC(=O)C3)[C@@]2(C)C[C@H]4O)[C@H](O)[C@H](O)[C@H]1O (some centres undefined) | 24.8% (active)
65 | O=[N+]([O-])c1ccc2nc(N3CCNCC3)ccc2c1 | 15.5% (active)
66 | S=C(NC1CCCCC1)N1CCC(c2cnc[nH]2)CC1 | 4.8% (active)
67 | Fc1ccc(C(OCCN2CCN(CCCc3ccccc3)CC2)c2ccc(F)cc2)cc1 | 14.6% (active)
68 | NCCc1ccc(S(=O)(=O)F)cc1 | 22.8% (active)
69 | CNCCc1c[nH]c2ccc(O)cc12 | 55.9% [setting not given] (active)
70 | CCCN1CC[C@@H]2c3cc(O)ccc3CC[C@@H]21 | 18.3% (active)
71 | Cn1c(CCCC(=O)O)nc2cc(N(CCCl)CCCl)ccc21 | 87% (active)
72 | COc1ccc2[nH]cc(CCN)c2c1 | -0.1% [setting not given] (inactive)
73 | CCCC(C)(COC(N)=O)COC(=O)NC(C)C (centres undefined) | -3.5% [setting not given] (inactive)
74 | CCC1(C2=NCCN2)Cc2ccccc2O1 (centres undefined) | 0.3% (active)
75 | O=C(N[C@H]1CN2CCC1CC2)c1ccc(Cl)cc1 | 8.6% (active)

Row | SMILES | inhibition
76 | CCN(CCCl)Cc1ccccc1Br | 18% (active)
77 | NCC(CC(=O)O)c1ccc(Cl)cc1 (centres undefined) | 0% [setting not given] (inactive)
78 | Nc1ccc(CCN2CCN(c3cccc(C(F)(F)F)c3)CC2)cc1 | 27.1% (active)
79 | CCCN(CCC)CCc1ccc(O)c(O)c1 | 56.8% (active)
80 | CN1C(=O)CCS(=O)(=O)C1c1ccc(Cl)cc1 (centres undefined) | 18.9% (active)
81 | CN1CC[C@@]2(C)c3cc(OC(=O)Nc4ccccc4)ccc3N(C)[C@@H]12 | 41.8% (active)
82 | C/C=C(/C)C(=O)O[C@H]1C(C)=C2[C@H]([C@@H]1OC(=O)CCCCCCC)[C@@](C)(OC(C)=O)C[C@H](OC(=O)CCC)[C@@]1(O)[C@H]2OC(=O)[C@@]1(C)O | -2.4% (inactive)
83 | O=C(O)Cc1cnc[nH]1 | 5.5% (active)
84 | NC(N)=NOCC[C@H](N)C(=O)O | -0.8% [setting not given] (inactive)
85 | C#CCN[C@H](C)Cc1ccccc1 | 8.8% [setting not given] (active)
86 | NCc1cc(=O)[nH]o1 | 10.1% (active)
87 | C[C@]12N[C@H](Cc3ccccc31)c1ccccc12 | -13.1% [setting not given] (inactive)
88 | N=C(N)c1ccc(CS(=O)(=O)F)cc1 | 7.2% (active)
89 | O=C(Cc1ccc(Cl)c(Cl)c1)N1CCCCC1CN1CCCC1 (centres undefined) | 2.1% (active)
90 | Cc1sc2ccccc2c1CC1=NCCN1 | 9.6% (active)
91 | CN1CCc2cc(O)cc3c2[C@H]1Cc1ccc(O)c(O)c1-3 | 94% (active)
92 | CC(C)NP(=O)(NC(C)C)OP(=O)(NC(C)C)NC(C)C | -1.6% (inactive)
93 | CC(C)c1cccc(C(C)C)c1O | 16.7% (active)
94 | CC12CCC3C(CCC4=C(O)C(=O)CCC43C)C1CCC2=O (centres undefined) | 1.5% [setting not given] (active)
95 | Cc1ncsc1CCCl | 12.9% (active)
96 | Clc1cc(I)cc(Cl)c1NC1=NCCN1 | 3.8% (active)
97 | CCCCCCC(C)(C)c1ccc([C@@H]2C[C@H](O)CC[C@H]2CCCO)c(O)c1 | 3.2% [setting not given] (active)
98 | C=CCN1CCC23c4c5ccc(O)c4O[C@H]2C(=O)CC[C@@]3(O)C1C5 (some centres undefined) | 19.6% [setting not given] (active)
99 | NCC(O)c1ccc(O)cc1 (centres undefined) | 20.3% [setting not given] (active)
